Compound activity: PubChem BioAssay, National Center for Advancing Translational Sciences (NCATS)
TDP-43 yeast inh: qHTS of TDP-43 Inhibitors; TDP-43 expressing yeast growth rescue, BacTiter-Glo, 24 h; Potency, µM (doses to about 46.1 µM), for inactives: at the top dose growth rescue (activation), actives largely listed as activators; 410,000 compounds, 1.8% hits; note: potency is the fitted concentration of half-maximal effect; % of control where 0% means no effect; nearly all actives have a fitted effect of over 50% in size
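Luminescence from BacTiter-Glo reports growth of TDP-43-expressing yeast after 24 hr at 30 deg C with compound. Cells were raffinose-pregrown to mid-log, then seeded in galactose medium at OD600=0.02.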
CCT modulator: High-Throughput Screening for Modulators of Cytosolic Chaperonin Activity. purified chaperonin ATPase assay, HTRF ADP detection, 30 min. activity change, % (no concentration beside the values), hits read low. 360,000 compounds, 0.3% hits. AID 651819, 2012; in the data active = activity change below about -30%; note: % is set by controls: 0 for no effect and ±100 for the full control effect
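TRiC (40 or 20 nM final, by batch activity) in 30 mM Tris pH 7.4, 100 mM KCl, 5 mM MgCl2, 1 mM DTT was treated with compound at 76 uM single dose, then 10 uM ATP, 30 min at 37 °C. ADP was read by HTRF Transcreener.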
Abeta rescue: qHTS for compounds that reverse cellular toxicity of Amyloid beta (A-beta) peptide in yeast: Primary Screen. yeast expressing A-beta42, growth rescue, OD600, 48 h; response scale: 0% DMSO, 100% iron-clioquinol control. Potency, µM (series often up to 46.1 µM), usual class: activators. 410,000 compounds, 0.063% hits; note: potency is the fitted concentration of half-maximal effect; nearly all actives have a fitted effect of over 55% in size
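Yeast A-beta toxicity model in growth medium with pinned compounds, 48 h at 30 C; growth read as absorbance at 600 nm. Normalized to FeCl3/clioquinol equimolar mix (positive) and DMSO (negative).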
Mm-Cpn inhibitor: Inhibitors of TCP-1 ring complex (TRiC) of Methanococcus maripaludis (MmCpn): qHTS; Chaperonin Mm-Cpn (Methanococcus maripaludis); purified Mm-Cpn ATPase, ADP Transcreener TR-FRET; Potency, µM (doses to about 76.9 µM), for the others: at the highest dose activity, negative = inhibition, most hits filed as inhibitors; 330,000 compounds, 0.031% hits; note: potency is the fitted concentration of half-maximal effect; % is set by controls: 0 for no effect and ±100 for the full control effect; nearly all actives have a fitted effect of over 80% in size
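Reaction buffer contained 30 mM Tris pH 7.4, 100 mM KCl, 5 mM MgCl2 and 1 mM DTT. Mm-CPN (25 nM final) hydrolysed 10 uM ATP over 30 min at 37°C; ADP was read by HTRF.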
aSyn rescue: qHTS of alpha-syn Inhibitors; AID 652106, 2013; Yeast expressing alpha-synuclein, growth rescue, BacTiter-Glo, 24 h; Potency, µM (top dose mostly 46.1 µM), for inactives: at the highest dose growth rescue (activation), hits mostly activators; 370,000 compounds, 0.14% hits; note: potency is the fitted concentration of half-maximal effect; % of control where 0% means no effect; nearly all actives have a fitted effect of over 65% in size
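Rescue of yeast growth: cells expressing toxic alpha-synuclein, induced in galactose at OD600 0.02, incubated with compound 24 h at 30 C. ATP luminescence quantified growth; inhibitors of toxicity appear as activators.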
FUS yeast rescue: qHTS for Suppressors of FUS Proteinopathy: Primary screen using FUS-linked yeast assay; S. cerevisiae FUS-expressing, growth rescue, OD600, 24 h; Potency, µM (top dose mostly 76.6 µM), most hits filed as activators; 390,000 compounds, 0.24% hits;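 note: potency is the fitted concentration of half-maximal effect; plate controls were DMSO vehicle for no effect and reference control for full effect; nearly all actives have a fitted effect of over 55% in size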
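Read-out: OD at 600 nm after 24hr at 30C, reporting rescue of FUS-induced yeast toxicity. Cells at OD 0.005 in galactose (2%) minimal medium; compounds tested in a dilution series; CP55940 titration from 92uM final as control.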
* hit, by the source's call; i = inactive; u = inconclusive; x = not tested or not shown; ! = not active in a repeat; [ ] = another dose, or the depositor's remark. Shown are actives, neighbours in structure and some others; about 2.3% of the full set was active somewhere. Unless noted, calls come from the whole dose curve; as a rule, active = well fitted curve in the direction sought with a large enough effect; inconclusive = small, poorly fitted or top-dose-only effect, or another doubt; inactive = no such curve, though single readings can be large; an effect the other way counts as inactive or inconclusive.

SMILES	TDP-43 yeast inh	CCT modulator	Abeta rescue	Mm-Cpn inhibitor	aSyn rescue	FUS yeast rescue
COc1ccc(/C=C2\CC3(OC(=O)c4ccccc4)CCCN2C3)cc1 (stereo not given)	x	x	x	x	x	i
COc1cccc(CNC(=O)c2c(C)nn(-c3ccc(F)cc3)c2-n2cccc2)c1	u	x	i	x	1%	i
COc1ccc(Nc2nnc(SCC3CCCO3)s2)cc1 (stereo not given)	28µM*	-4	i	0%	-10%	i
CCc1ccc(NC(=O)Cn2c(=O)oc3cc(S(=O)(=O)N4CCCCCC4)ccc32)cc1	22%	x	i	x	x	i
O=C1CCCc2c1sc1nc3n(c(=O)c21)CCCCC3	21%	1	i	-3%	-2%	i
O=[N+]([O-])c1ccc(CN2CCOCCOCCN(Cc3ccc([N+](=O)[O-])cc3Cl)CCOCC2)c(Cl)c1	x	x	x	x	x	i
COCCNC(=O)c1c(N)[nH]c(C(=O)c2ccc(Br)cc2)c1-c1c(OC)ccc2ccccc12	x	x	x	x	x	i
COc1ccc(-c2cc(C(=O)N3CCCc4ccccc43)no2)cc1	10µM*	-2	i	1%	1%	x
CCCC1CC(C)(c2csc(Nc3ccc(OCC)cc3)n2)OC1=O (stereo not given)	18µM*	0	i	-3%	19%	i
Brc1ccc(Cn2c(-c3cncs3)nc3ccccc32)cc1	u	-3	i	-8%	1%	i
COc1ccc(NC(=O)N(C)C[C@H]2Oc3c(NC(=O)Nc4ccc(C(F)(F)F)cc4)cccc3C(=O)N([C@H](C)CO)C[C@@H]2C)cc1	-12%	-1	i	0%	-11%	25µM*
COC(=O)Oc1c(Br)c(=O)oc2ccccc12	3.5µM*	1	i	x	12%	i
COc1ccc(-c2onc(C)c2-c2cscn2)c(O)c1	8%	1	i	-9%	-8%	i
CCOc1cc(/C=N/NC(=O)CN2CCCCC2)ccc1OCc1cccc(Cl)c1	13µM*	-1	i	0%	0%	x
CCn1c(=O)c(C(=O)NCCc2ccccc2)c(O)c2ccccc21	-12%	2	i	-8%	-2%	i
CCn1c(=O)cc(N2CCN(c3cccc(C(F)(F)F)c3)CC2)[nH]c1=O	x	x	x	x	x	i
COc1cccc(CNC(=O)c2cc(-c3cccc(OC)c3)n[nH]2)c1	20µM*	x	i	x	x	i
CC(=O)c1cccc(NC(=O)C2C3C=CC(C3)C2C(=O)O)c1 (stereo not given)	-10%	0	i	1%	-5%	i
CC(=O)c1cccc(NC(=O)C2(C)Cc3c(-c4cccc(C(F)(F)F)c4)ccnc3O2)c1 (stereo not given)	35µM*	-1	i	x	u	u
O=C(NCc1cccc(C(F)(F)F)c1)O[C@H]1CC[C@@]23CCCN2C(=O)CCC[C@H]3C1	x	x	x	x	x	i
CCOc1ccc(/C=C/c2ccnc3ccccc23)cc1OCC	x	x	x	x	10%	x
CCn1c(C)c(C)c2cc(C(=O)N3CCN(c4ccccc4)CC3)ccc21	22µM*	0	i	-5%	21%	u
Cc1cc(C(=O)CSc2nncs2)c(C)n1-c1c(C)n(C)n(-c2ccccc2)c1=O	-15%	1	i	0%	2%	i
COC(=O)/C=C1\SC(=Nc2ccc(OC)cc2)NC1=O	20%	-3	i	-6%	8%	i
O=C(c1cc(-c2ccc(O)cc2)on1)N1CCN(c2ccccc2)CC1	10µM*	-1	i	2%	10%	i
SMILES	TDP-43 yeast inh	CCT modulator	Abeta rescue	Mm-Cpn inhibitor	aSyn rescue	FUS yeast rescue
Cn1nccc1C(=O)Nc1ccc2c(c1)OCO2	17%	-55*	i	-2%	-4%	i
Cc1cccc(N2CCN(C(=O)C3CCN(c4ncnc5c4nc4n5CCCCC4)CC3)CC2)c1C	u	-1	i	0%	10%	32µM*!
CCCS(=O)(=O)c1ncc(Cl)c(C(=O)N2CCN(c3ccc(OC)cc3)CC2)n1	14µM*	x	i	x	x	i
O=C(CN1CCN(c2nc(-c3ccccc3)cs2)CC1)NNC(=O)c1ccc(Br)cc1	-26%	3	i	-2%	0%	i
O=C1c2sc3nc4ccccc4n3c2C(=O)N1c1ccccc1Cl	11µM*	1	i	-2%	-1%	i
O=C(c1ccc(Cl)cc1)c1cc(-c2ccccn2)c(N2CCOCC2)s1	14µM*	-5	i	-22%	5%	i
Cc1ccc(-n2c(SCc3cccc(F)c3)nc3ccccc3c2=O)cc1	x	x	x	x	x	i
COc1ccc(CN(CCN2CCOCC2)C(=O)c2ccc(F)cc2Cl)cc1OC	x	x	x	x	x	i
COc1ccc2nc(N(Cc3cccnc3)C(=O)Cc3ccccc3)sc2c1	32µM*	x	i	x	x	i
CCCN(C(=O)c1cc2c(=O)oc3ccccc3c2s1)c1ccc(CC)cc1	15%	x	i	x	x	i
Cc1cccc(/C(N)=N/OC(=O)c2cccnc2)c1	11µM*	-2	i	-2%	-8%	i
COc1cccc(-n2c(-c3ccccc3F)nc3c(cnn3-c3ccc(C)cc3)c2=O)c1	-8%	x	i	x	x	16µM*
C=CC[C@@H](CC(=O)N[C@@H](CO)Cc1ccccc1)C(=O)N[C@@H](C)COC(=O)[C@@H](CC=C)Cc1ccc(F)cc1	8%	-4	i	-1%	-2%	18µM*
COc1ccc(-n2c(C)nc3sc4c(c3c2=O)CCC4)cc1	13µM*	-1	i	-2%	7%	i
Cn1cnc([N+](=O)[O-])c1S(=O)(=O)Oc1ccccc1	13µM*	-1	i	x	-6%	i
COc1ccc(-c2c(C)nn3c(-c4ccccc4)cc(C)nc23)cc1	0%	2	i	5%	0%	i
N#CCC[C@@H]1CC[C@]2(CCCN(C(=O)c3ccno3)C2)O1	x	x	x	x	x	i
Cc1cccc(-c2nnc(C3CCN(S(=O)(=O)c4cccc(Cl)c4)CC3)o2)c1	16µM*	x	i	x	x	u
COC(CNC(=O)[C@H](Cc1ccccc1)NC1(C(=O)NC2CCCCC2)CCCC1)OC	x	x	x	x	x	i
COCCCNC(=S)N1CCN(c2nc(-c3ccc(Cl)cc3)cs2)CC1	13µM*	-3	u	x	-18%	i
CC(=O)Nc1sc2c(c1-c1nc(-c3ccccc3)cs1)CCN(C(C)C)C2	x	x	x	x	x	i
Nc1ncnc2c1nc(Sc1ccc(Cl)cc1)n2[C@H]1OC2COP(=O)(O)O[C@@H]2C1O (stereo not given in full)	x	x	x	x	1%	x
